Data on 13 compounds can be found in PubChem BioAssay.

The assay is described as follows: hepatitis C replication reporter changes, two-sided – Huh7 cells, luciferase reporter, HCV replication inhibitor project, primary screen (AID 1109).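 Note: huh7 hepatoma cells harbouring a luciferase neomycin HCV replicon reporter; luciferase luminescence as measure of HCV replicon replication; test concentration not given here.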 The note with it: Huh7 HCV replicon luciferase reporter, 48 h; higher = more signal.
`CCOC(=O)[C@H](Cc1ccccc1)NC(=O)CCC1CC(OC(=O)NCc2cccc3ccccc23)CC2(CCCC(COC(=O)NCc3ccc4c(c3)OCO4)O2)O1` (stereo partly drawn) returned a z-score of 1.08.

With `COc1cccc([C@H]2Oc3ccc(OC)cc3C(=NO[C@@H](C)c3cc(-c4c(C)cc(C)cc4C)no3)[C@@H]2O)c1`, the z-score was -1.71.

`CC(=O)OC[C@H]1O[C@H](C#CCCc2ccccc2)C=C[C@@H]1OC(C)=O` showed a z-score of -1.12.

`CC(C)=NO[C@@H](C)c1cn([C@H](CO)Cc2ccccc2)nn1` showed a z-score of 1.13.

Turning to `COC(=O)C(C(=O)OC)C1CCCC(=O)C1` (stereo not drawn), the z-score was 0.593.

With `COC(=O)CC=C[C@@H](C)[C@@H](C=NOC[C@@H](C)[C@H](OCc1ccccc1)C(C)C)OC`, the z-score was -0.759.

Turning to `COc1ccc(O[C@H]2C=C[C@@H](c3ccccc3)O[C@@H]2COC(=O)NCc2cccc3ccccc23)cc1`, the z-score is -2.19.

Regarding `CC(C)CON=C1C[C@@H](O)[C@@H](O)[C@@H]2[C@@H]3C(=O)N(C(C)(C)C)C(=O)[C@@H]3CC[C@@H]12`, the z-score is -0.851.

On to `CON=C(C)CCN1CCCCc2nc(C)c(C)cc21`, for which the z-score is -0.319.

Regarding `O=C1[C@H]2[C@H]3[C@H](O)[C@H](O)CC(=NO[C@@H]4O[C@H](CO)[C@@H](O)[C@H](O)[C@H]4O)[C@@H]3CC[C@H]2C(=O)N1C[C@@H]1CCCO1`, the z-score is -0.682.

On to `CCN1C(=O)[C@H]2[C@@H]3C(=CC[C@H]2C1=O)C(=O)[C@H]1O[C@H]1[C@H]3O`, for which the z-score was -5.32.

`CC=CC1=C(CO)[C@H](O)[C@H]2O[C@H]2[C@@H]1O` registered a z-score of 0.382.

Turning to `CC(=O)OC[C@H]1O[C@H](CC=NOC[C@@H](O)[C@H]2O[C@@H]3OC(C)(C)O[C@@H]3[C@H]2O)C=C[C@@H]1OC(C)=O`, the z-score was -0.041.
